The subject of one experiment is PPARg:RXRa 90nM:30nM, anti-RXR (NR concentration 90 nM, RXRa partner concentration 30 nM). The experiment can be described thus: PBM binding z-score (relative to random genomic background probes); higher = stronger binding; sequences stand for … in GC…GCGATTGACAGCGTAGAATGAAGG
The method in brief:
(§1)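 Ligand-free nuclear receptor dimers were bound for 1 h to custom Agilent 4×180K protein-binding microarrays. Detection used antibodies against each partner (one per run). Binding z-scores rest on regression-normalized fluorescence, with random background probes as the reference.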
Turning to TGAATGAGGTTAAAGATCTGGGAACGTGGCGTCG, the PBM binding z-score was found to be 2.98.

In turn, CTCGCAAGGTCGGTTGAGGTGAGTATACGGATAA returned a PBM binding z-score of -0.159.

Take CCACACAGGTGAAAGGTAACTCAGTCTGGTACGC: the PBM binding z-score worked out at 5.21.

Sequence CCTACTGCGCCAAGGTCATTGATCAGTCAAAGCA gave a PBM binding z-score of 0.819.

Consider TCTATTAGTTGAAGTGCAACCGACGAGTCCGTTT, for which the PBM binding z-score is 2.88.

Consider AGAACGAGGGCAATGAGTAGATAGCACGGGTGGC, for which the PBM binding z-score was determined as 0.733.

TTGCCAAGGTGAAGGTCGTTGATCCCTCTGTAGA came in with a PBM binding z-score of 1.41.

In turn, TCTAGTTGGTCACGGAGGTCACACACGACGGGTA gave a PBM binding z-score of 3.75.

The sequence ACAGACAGGTTAGTGAAGGTAACTCAGCTGGACG registered a PBM binding z-score of 0.0314.

As for GCGATTGGGGCAAAGCAGGTTACCATAAGGTTGG, the PBM binding z-score worked out at 0.132.

Sequence ATCTCTAGGTAAGACTCCGTTCAGTGAAGAACGC returned a PBM binding z-score of 0.441.

In the case of CCGACTGGGCCACGAAAGGTCATTGATTCAGTGA, the PBM binding z-score amounted to 3.16.

In turn, AATACAGGGTCATTGTAGGCCAGAGTACGCACAG returned a PBM binding z-score of 4.29.

On to TTACCAAGGTGAGCTGAGGTCGTGGATCCAACTC, for which the PBM binding z-score is 0.449.

For TCTATTAGTTGATTAGGGCAACCGCAACAGCGGA, the PBM binding z-score came to 2.72.

The sequence AGTCAAAGTTCATCTAGGTAACCTAAGATATGCT came in with a PBM binding z-score of 5.54.

In turn, TCAGACAGGTGAAGGTAACGCAGGTACGCAGTCG registered a PBM binding z-score of 2.71.

AGAATGAGGTTATATGTAGATCAGGGAAGAAAGT displayed a PBM binding z-score of 1.87.

In the case of GCTCGGAGGACAAGGTCAGAGATTTGTCCGTAGA, the PBM binding z-score was 0.587.

For the sequence TCTGCTAGGTCAGTTGGTCAGGTAACGAGCTGCC, the PBM binding z-score was 1.3.

CCTCGGAGGACTACAGGAGGTCAGAGCTGCCAGA: the PBM binding z-score was -0.225.

Sequence GGAACGACGGCAAGTTGATAGCAGAGTTTGATGG showed a PBM binding z-score of -0.679.

Take ATCTCTAGGTAAAGATAGTTCTGTGAATGCAAAT: the PBM binding z-score was determined as 0.389.

The sequence CGTCCAGGGTCAGAGAGGTCAGTGAATGCCGAGT came in with a PBM binding z-score of 2.81.

Regarding TCTAGTTGGTCACGGAGGTCACACCCGACGGGTA, the PBM binding z-score was 3.66.

The sequence TCATATAGGTAAATGCTAAGTGAAAGTCCGATCT registered a PBM binding z-score of 2.9.

TCTGCTAGGTCAGCTGGTCAGCTAACGAGCTGCC: the PBM binding z-score stood at 1.23.

CTACCAAGGTGAACAAGGGCGTTGATTACTATTC registered a PBM binding z-score of 0.624.

For AGTCAAAGTTCAAGACGAGGTAACGTAAAGCACG, the PBM binding z-score was determined as 5.35.

As to GCTGCTAGGTCAGGTTGATCAGCTAACGGGTACG, the PBM binding z-score was 0.36.

Sequence CCTTACGGGTCAAGGTTTTAGCACGGGTGGTACG gave a PBM binding z-score of 3.33.

The sequence TGAATGAGGTTATGAGATCAGGGAACGTTGCAAA gave a PBM binding z-score of 1.31.

Take AGAACGAGGGCACGCTGAGTTCATAGCAGAGTAG: the PBM binding z-score came out at 1.47.

AGTCAAAGTTCACTAGGTAACCTAAGATTCAGCT: the PBM binding z-score turned out to be 5.96.

Sequence GTACCAAGGTGAATAGGTCGTGGATGAGTAGGCG came in with a PBM binding z-score of 1.3.

On to CTCCAAAGGTCGTGCTCAGGTGAGTATACCAAAC, for which the PBM binding z-score was 3.35.

Turning to TGATATAGGTAAACAGGTGAAAGTCCGTAAGTTA, the PBM binding z-score came to 3.09.

As for TCTATTAGTAGATTAGGGCAACCGAAACAGCGGA, the PBM binding z-score worked out at 2.5.

As for CGTCCAAGGTCATAGGAGGTCAGTGAGGACAGAT, the PBM binding z-score stood at 4.86.

On to TCTCGGAGGACACGGAAGGTCAGAGCTCGACATC, for which the PBM binding z-score came out at 1.53.

Another experiment concerns PPARg:RXRa DBDmut IVT, anti-RXR (DBD mutation: RXRa K156A/R161A, NR concentration 270 nM, RXRa partner concentration 90 nM). The experiment is described as above. The method in brief:
as §1
The sequence TGAATGAGGTTAAAGATCTGGGAACGTGGCGTCG came in with a PBM binding z-score of 2.25.

Consider CTCGCAAGGTCGGTTGAGGTGAGTATACGGATAA, for which the PBM binding z-score was -0.323.

CCACACAGGTGAAAGGTAACTCAGTCTGGTACGC returned a PBM binding z-score of 2.15.

For CCTACTGCGCCAAGGTCATTGATCAGTCAAAGCA, the PBM binding z-score turned out to be 0.265.

On to TCTATTAGTTGAAGTGCAACCGACGAGTCCGTTT, for which the PBM binding z-score worked out at 2.28.

AGAACGAGGGCAATGAGTAGATAGCACGGGTGGC: the PBM binding z-score came out at 2.9.

In turn, TTGCCAAGGTGAAGGTCGTTGATCCCTCTGTAGA yielded a PBM binding z-score of 1.25.

TCTAGTTGGTCACGGAGGTCACACACGACGGGTA registered a PBM binding z-score of 2.46.

Regarding ACAGACAGGTTAGTGAAGGTAACTCAGCTGGACG, the PBM binding z-score was found to be 0.174.

The sequence GCGATTGGGGCAAAGCAGGTTACCATAAGGTTGG displayed a PBM binding z-score of 2.25.

As to ATCTCTAGGTAAGACTCCGTTCAGTGAAGAACGC, the PBM binding z-score was determined as 2.22.

The sequence CCGACTGGGCCACGAAAGGTCATTGATTCAGTGA yielded a PBM binding z-score of 4.66.

For the sequence AATACAGGGTCATTGTAGGCCAGAGTACGCACAG, the PBM binding z-score is 2.56.

As for TTACCAAGGTGAGCTGAGGTCGTGGATCCAACTC, the PBM binding z-score worked out at 1.07.

In turn, TCTATTAGTTGATTAGGGCAACCGCAACAGCGGA registered a PBM binding z-score of 2.2.

With AGTCAAAGTTCATCTAGGTAACCTAAGATATGCT, the PBM binding z-score was 0.989.

Regarding TCAGACAGGTGAAGGTAACGCAGGTACGCAGTCG, the PBM binding z-score stood at 2.13.

For the sequence AGAATGAGGTTATATGTAGATCAGGGAAGAAAGT, the PBM binding z-score came out at 3.28.

Regarding GCTCGGAGGACAAGGTCAGAGATTTGTCCGTAGA, the PBM binding z-score is -0.252.

As for TCTGCTAGGTCAGTTGGTCAGGTAACGAGCTGCC, the PBM binding z-score came to 2.56.

Sequence CCTCGGAGGACTACAGGAGGTCAGAGCTGCCAGA yielded a PBM binding z-score of -0.516.

Turning to GGAACGACGGCAAGTTGATAGCAGAGTTTGATGG, the PBM binding z-score is -0.476.

In turn, ATCTCTAGGTAAAGATAGTTCTGTGAATGCAAAT came in with a PBM binding z-score of 2.5.

CGTCCAGGGTCAGAGAGGTCAGTGAATGCCGAGT yielded a PBM binding z-score of 1.59.

Take TCTAGTTGGTCACGGAGGTCACACCCGACGGGTA: the PBM binding z-score amounted to 2.48.

Take TCATATAGGTAAATGCTAAGTGAAAGTCCGATCT: the PBM binding z-score was 4.03.

As for TCTGCTAGGTCAGCTGGTCAGCTAACGAGCTGCC, the PBM binding z-score worked out at 2.65.

Sequence CTACCAAGGTGAACAAGGGCGTTGATTACTATTC showed a PBM binding z-score of 2.71.

The sequence AGTCAAAGTTCAAGACGAGGTAACGTAAAGCACG yielded a PBM binding z-score of 0.127.

Regarding GCTGCTAGGTCAGGTTGATCAGCTAACGGGTACG, the PBM binding z-score was found to be 3.25.

Take CCTTACGGGTCAAGGTTTTAGCACGGGTGGTACG: the PBM binding z-score came to 2.52.

In turn, TGAATGAGGTTATGAGATCAGGGAACGTTGCAAA came in with a PBM binding z-score of 1.33.

The sequence AGAACGAGGGCACGCTGAGTTCATAGCAGAGTAG returned a PBM binding z-score of 3.84.

AGTCAAAGTTCACTAGGTAACCTAAGATTCAGCT displayed a PBM binding z-score of 3.06.

As to GTACCAAGGTGAATAGGTCGTGGATGAGTAGGCG, the PBM binding z-score amounted to 2.1.

CTCCAAAGGTCGTGCTCAGGTGAGTATACCAAAC came in with a PBM binding z-score of 0.883.

TGATATAGGTAAACAGGTGAAAGTCCGTAAGTTA gave a PBM binding z-score of 5.35.

Regarding TCTATTAGTAGATTAGGGCAACCGAAACAGCGGA, the PBM binding z-score was determined as 2.26.

Turning to CGTCCAAGGTCATAGGAGGTCAGTGAGGACAGAT, the PBM binding z-score is 3.74.

For TCTCGGAGGACACGGAAGGTCAGAGCTCGACATC, the PBM binding z-score was determined as 1.04.
